Laboratory results taken from PubChem BioAssay (Tox21).
“And” between values parts separate entries of the source, which are not always exact repeats. Identical values can stand only once. Inconclusive results are not listed. Entries that show only a call come without a potency. Some structures have more than one record in an assay (separate samples or runs), and their calls can disagree. The source made the active and inactive calls. Unless noted, the call rests on the fitted dose curve; in most records, active means well fitted curve in the direction sought with a large enough effect in the repeat runs; inconclusive means weak or mixed curves; inactive means no such curve, though single readings can be large; an effect the other way counts as inactive or inconclusive.

Assays:
[1] = qHTS assay to identify small molecule agonists of the hypoxia (HIF-1) signaling pathway - cell viability counter screen (AID 1224844; calls by dose curve; further: nearly all actives have a fitted effect of over 50% in size; further: potency means the concentration at half of the fitted maximal effect)
Method in brief: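 CellTiter-Glo luminescence read-out, 30 min RT, taken in the same wells as the beta-lactamase HRE reporter assay; HRE-bla ME-180 cells, 0.5% dialyzed FBS, 17 hr compound treatment at 37C, 5% CO2.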

[2] = qHTS assay to identify small molecule agonists of H2AX (AID 1224845; active means well fitted activation curve with a large enough effect in the signal ratio in the repeat runs, not every such curve was filed as active; the % refers to the signal ratio; further: potency means the concentration at half of the fitted maximal effect)
Method in brief: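 Phospho-H2AX Ser139 measured by HTRF (ex 320 nm; em 665 and 620 nm) after 24 hr antibody incubation. Compounds, 15 concentrations, 0.76% DMSO, were applied to CHO-K1 cells for 3hr at 37C before lysis.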

[3] = qHTS assay to identify small molecule agonists of H2AX - cell viability counter screen (AID 1224847; calls by dose curve; further: nearly all actives have a fitted effect of over 30% in size; further: potency means the concentration at half of the fitted maximal effect)
Method in brief: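 Quantitative HTS viability measurement: CHO-K1 wild-type cells in serum (10% FBS) medium, short 3 hr drug exposure at 37C with 0.76% DMSO, CellTiter-Glo luminescent detection.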

[4] = qHTS RealTime-Glo MT Cell Viability Assay in HepG2 cells - 24 hour (AID 1224867); further: nearly all actives have a fitted effect of over 50% in size; further: potency means the concentration at half of the fitted maximal effect
Method in brief: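 Viability was tracked continuously by NanoLuc luminescence from prosubstrate reduced by living HepG2 cells, at successive time points over 40 h of compound exposure. Cells with reagent were preincubated 5 h at 37 °C before compound addition.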

[5] = qHTS RealTime-Glo MT Cell Viability Assay in HEK293 cells - 32 hour (AID 1224868); further: nearly all actives have a fitted effect of over 50% in size; further: potency means the concentration at half of the fitted maximal effect
Method in brief: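 Viability tracked continuously by luminescence as live cells reduce a prosubstrate for NanoLuc; HEK293 cells preincubated 5 h, compound-treated at 37 C, and read at 0, 8, 16, 24, 32 and 40 h.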

[6] = qHTS RealTime-Glo MT Cell Viability Assay in HepG2 cells - 40 hour (AID 1224870); further: nearly all actives have a fitted effect of over 50% in size; further: potency means the concentration at half of the fitted maximal effect
Method in brief: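 Real-time viability: cells seeded at 600 per well together with NanoLuc and cell-permeant prosubstrate, compounds added after 5 h incubation. Luminescence tracked at 0, 8, 16, 24, 32 and 40 h of exposure.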

[7] = A CellTox Green Cytotoxicity Assay to monitor cytotoxicity in HEK293 cells - 0 hour (AID 1224869); further: nearly all actives have a fitted effect of over 50% in size
Method in brief: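 Read-out: fluorescence of a cell-impermeant cyanine dye staining DNA of dead cells, proportional to cytotoxicity. HEK293, 600 cells/well with reagent, compound (23 nL DMSO) added after 5 h; reads at 0, 8, 16, 24, 32, 40 h.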

[8] = qHTS assay to identify small molecule agonists of the hypoxia (HIF-1) signaling pathway (AID 1224846; active means well fitted activation curve with a large enough effect in the signal ratio in the repeat runs, not every such curve was filed as active; the % refers to the signal ratio)
Method in brief: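 Beta-lactamase FRET read-out (CCF4-AM substrate) from ME-180 cells carrying an HRE-driven bla reporter, after 17 hrs compound exposure at 37C/5% CO2. Cells were seeded at 2,000 per well in 0.5% dialyzed FBS medium and preincubated 5 hrs.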

[9] = qHTS assay to identify small molecule antagonists of the estrogen related receptor (ERR) signaling pathway from Tox21 library (AID 1224848); further: nearly all actives have a fitted effect of over 50% in size; further: potency means the concentration at half of the fitted maximal effect
Method in brief: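 ERR cell line, 2,000 cells/well. 6 h settle, then compound (DMSO) added; 18 h at 37 C; ONE-Glo luminescence after 30 min RT.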

[10] = qHTS assay to identify small molecule agonists of the estrogen related receptor (ERR) signaling pathway from Tox21 library (AID 1224849; calls by dose curve; further: nearly all actives have a fitted effect of over 15% in size); settings: ERR reporter cell line, ONE-Glo luciferase, 18 h
Method in brief: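 Luminescence readout (ONE-Glo, 30 min RT) after 18 h compound exposure at 37 C of NTP-supplied ERR reporter cells; cells were plated 6 h before compound addition by pin tool.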

| Structure (SMILES) | Potency [1] | Potency [2] | Potency [3] | Potency [4] | Potency [5] | Potency [6] | Potency [7] | outcome [8] | Potency [9] | activity change, positive = activation ([10]; at 92.4 µM (top of the series)) | activity change, positive = activation ([10]; at 42.5 µM (top of the series)) |
| --- | --- | --- | --- | --- | --- | --- | --- | --- | --- | --- | --- |
| CCCCCCCC[N+](C)(CCCCCCCC)CCCCCCCC | 15.5 µM (active) and 9.79 µM (active) and 19.5 µM (active) | inactive and 17.9 µM (active) | 44.9 µM (active) and 567 nM (active) and 35.7 µM (active) | 10.9 µM (active) and 21.9 µM (active) and 9.77 µM (active) | 218 nM (active) and 138 nM (active) and 1.55 µM (active) | 9.75 µM (active) and 15.5 µM (active) and 8.71 µM (active) |  |  |  |  |  |
| CCC[CH2][Sn]([Cl])([CH2]CCC)[CH2]CCC | 310 nM (active) and 1.1 µM (active) | 358 nM (active) and 401 nM (active) | 637 nM (active) and 713 nM (active) | 1.55 µM (active) and 549 nM (active) | 347 nM (active) and 490 nM (active) | 979 nM (active) and 347 nM (active) | inactive |  |  |  |  |
| Nc1ccc([N+](=O)[O-])cc1N | 21.9 µM (active) and inactive |  | inactive | inactive | inactive | inactive | inactive | inactive | inactive | -63% (inactive) and 34.6% (active) |  |
| ClC(Cl)(Cl)c1ccccc1 | inactive | inactive | inactive | inactive | inactive | inactive |  | inactive |  |  |  |
| CCOP(=S)(OCC)SCSC(C)(C)C | inactive |  | inactive | inactive | inactive | inactive | inactive | inactive |  |  |  |
| [Cl-].[Cl-].[Cl-].[Fe+3] | inactive | inactive | inactive | inactive | inactive | inactive | inactive | inactive |  |  |  |
| CCC(=O)Nc1ccc(Cl)c(Cl)c1 | inactive | inactive | inactive | inactive | 44.5 µM (active) | inactive |  | inactive |  |  |  |
| CCCCOC(=O)COC(=O)c1ccccc1C(=O)OCCCC |  | inactive | inactive | inactive | inactive | inactive | inactive | inactive | inactive | 4.38% (inactive) and 0.695% (inactive) |  |
| N#Cc1cccnc1 |  | inactive | inactive | inactive | inactive | inactive | inactive | inactive | inactive | 5.82% (inactive) and 1.56% (inactive) |  |
| NN=C(N)N | inactive | inactive | inactive | inactive | inactive | inactive |  |  |  |  |  |
| Clc1ccccc1-c1nnc(-c2ccccc2Cl)nn1 | inactive | inactive | 100 µM (active) | inactive | inactive | inactive |  | inactive |  |  |  |
| CN(C)P(=O)(N(C)C)N(C)C |  | inactive | inactive | inactive | inactive | inactive | inactive | inactive | inactive | 5.26% (inactive) and 10.2% (inactive) |  |
| O=[N+]([O-])c1ccc(Cl)c([N+](=O)[O-])c1 | 19.8 µM (active) and 13.8 µM (active) |  | 102 µM (active) | 35.2 µM (active) and 17.4 µM (active) | 9.92 µM (active) and 12.3 µM (active) | 35.2 µM (active) and 17.4 µM (active) | inactive |  | 24.7 µM (active) and 24.3 µM (active) | -81.7% (inactive) and -78.5% (inactive) |  |
| CC(C)=CC1C(C(=O)OCc2cccc(Oc3ccccc3)c2)C1(C)C (centres undefined) | inactive | inactive |  | inactive | inactive | inactive | inactive | inactive | inactive | -0.843% (inactive) | -0.963% (inactive) |
| CCOC(=O)c1ccccc1N | inactive | inactive | inactive | inactive | inactive | inactive |  | inactive |  |  |  |
| COP(=O)(NC(C)=O)SC (centres undefined) | inactive | inactive | inactive | inactive | inactive | inactive |  | inactive |  |  |  |
| O=[N+]([O-])c1ccc(Nc2ccccc2)cc1 | inactive |  | 80 µM (active) | inactive | 24.7 µM (active) and 19.5 µM (active) | inactive | inactive | inactive |  | -30.2% (inactive) and -27.4% (inactive) |  |
| COP(=S)(OC)Oc1ccc(Sc2ccc(OP(=S)(OC)OC)cc2)cc1 |  | inactive | inactive | inactive | inactive | inactive |  | inactive | 27.3 µM (active) and inactive | -40% (inactive) | -3.82% (inactive) |

| Structure (SMILES) | Potency [1] | Potency [2] | Potency [3] | Potency [4] | Potency [5] | Potency [6] | Potency [7] | outcome [8] | Potency [9] | activity change, positive = activation ([10]; at 92.4 µM (top of the series)) | activity change, positive = activation ([10]; at 42.5 µM (top of the series)) |
| --- | --- | --- | --- | --- | --- | --- | --- | --- | --- | --- | --- |
| C[N+](C)(C)CC(=O)O | inactive | inactive | inactive | inactive | inactive | inactive | inactive |  |  |  |  |
| ClCC(Cl)CCl |  | inactive | inactive | inactive | inactive | inactive | inactive | inactive | inactive | 8.78% (inactive) and 5.09% (inactive) |  |
| C[C@]12CCC(=O)C=C1CC[C@@H]1[C@@H]2CC[C@@]2(C)[C@H]1CC[C@]2(C)O | inactive |  | 71.9 µM (active) and inactive | inactive | 22.1 µM (active) | inactive |  | inactive |  |  |  |
| CCCCCCCCCc1ccc(O)cc1 | 39.3 µM (active) and 54.9 µM (active) | 102 µM (active) and 101 µM (active) | 90.7 µM (active) and 101 µM (active) | inactive | 9.87 µM (active) and 5.49 µM (active) | inactive |  |  |  |  |  |
| CC(C)(c1ccccc1)c1ccc(O)c(C(C)(C)c2ccccc2)c1 | 21.7 µM (active) and 21.9 µM (active) | 39.7 µM (active) | 28.1 µM (active) and 56.6 µM (active) | 54.4 µM (active) and 43.6 µM (active) | 19.3 µM (active) and 30.9 µM (active) | 49 µM (active) |  |  | 42.9 µM (active) and 48.6 µM (active) | -71.4% (inactive) and -64.9% (inactive) |  |
| [CH3][Sn]([Cl])([Cl])[Cl] | inactive | inactive | inactive | inactive | inactive | inactive |  | inactive |  |  |  |
| CC1CC(=O)O1 (centres undefined) | inactive | inactive | inactive | inactive | inactive | inactive | inactive | inactive |  |  |  |
| CCC1(c2ccc(N)cc2)CCC(=O)NC1=O (centres undefined) | inactive | inactive | inactive | inactive | inactive | inactive | inactive |  | inactive | -19.8% (inactive) | 5.08% (inactive) |
| O=C1C(Cl)=C(Cl)C(=O)c2ccccc21 | 7.79 µM (active) |  | 22.6 µM (active) and 14.2 µM (active) | 24.6 µM (active) and 11 µM (active) | 6.19 µM (active) and 7.76 µM (active) | 34.8 µM (active) and 17.4 µM (active) |  |  | 24.4 µM (active) and inactive | -82.7% (inactive) and -46.9% (inactive) |  |
| CC1(C)Cc2cccc(O)c2O1 | inactive | inactive | inactive | inactive | inactive | inactive | inactive | inactive |  |  |  |
| C[N+](C)(C)CC(=O)[O-] | inactive | inactive | inactive | inactive | inactive | inactive | inactive |  |  |  |  |
| CC(C)CON=O | inactive | inactive | inactive | inactive | inactive | inactive | inactive | inactive |  |  |  |
| CCOP(=S)(OCC)OP(=S)(OCC)OCC |  | inactive | inactive | inactive | inactive | inactive | inactive | inactive | inactive | -12.2% (inactive) and -0.199% (inactive) |  |
| Clc1cccc(C(Cl)(Cl)Cl)n1 | inactive | inactive | inactive | inactive | inactive | inactive |  | inactive |  |  |  |
| CN(C)c1nc(=O)n(C2CCCCC2)c(=O)n1C | inactive | inactive | inactive | inactive | inactive | inactive | inactive | inactive |  |  |  |
| CCOP(=S)(OCC)SCn1c(=O)oc2cc(Cl)ccc21 | inactive | inactive |  | inactive | 29.5 µM (active) | inactive | inactive | inactive |  |  |  |
| O=NN1CCOCC1 | inactive | inactive | inactive | inactive | inactive and 2.19 µM (active) | inactive |  | inactive |  |  |  |
